# Source: PubChem BioAssay (National Center for Advancing Translational Sciences (NCATS))
# HCMV antiviral = blocks human cytomegalovirus replication; 410,000 compounds, 4.5% hits; HFF cells, HCMV-luciferase reporter, 72 h; active compounds read low; activity change, negative = inhibition, % at 57.5 µM; AID 1259415; in the data active = activity change below about -60%; inconclusive = no clear call, values can overlap the other calls; inactive = above about -39%
#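 Compounds were evaluated in HFFs infected with an HCMV luciferase reporter virus (MOI 1 PFU/cell). Luciferase in lysates collected 72 h post infection served as the replication measure.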
# RE007 growth inh = less growth of the S. pombe RE007 Vpr strain | Potency, µM (highest dose often 92.2 µM), usual class: inhibitors | S. pombe RE007 Vpr strain, BacTiter-Glo ATP luminescence, 24 h | 360,000 compounds, 0.21% hits | AID 651644; active = well fitted falling curve with a large enough effect; inconclusive = small, poorly fitted or top-dose-only effect; inactive = no such curve, though single readings can be large or run the other way; note: nearly all actives have a fitted effect of over 50% in size
#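 Fission yeast strain RE007, carrying one chromosomally integrated HIV-1 vpr copy, was seeded at OD 0.01 in PMG+AL medium with 23 nL pinned compound. After 24 h at 30 °C and 99% humidity, viability was read by BacTiter-Glo luminescence.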
# TbPYK inhibitor = T. brucei pyruvate kinase inhibition; AID 624173; Potency, µM (titrated, usually from 76.8 µM), most hits filed as inhibitors; 410,000 compounds, 0.12% hits; TbPYK enzyme, Kinase-Glo Plus ATP luminescence, 45 min; Q57TT1; note: nearly all actives have a fitted effect of over 50% in size
#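 ADP (130 uM final) triggers the TbPYK reaction after compound addition; incubation is 45 min at room temperature. Kinase-Glo Plus is then added and luminescence imaged. Normalized data are fitted to concentration-effect curves.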
# Sm TGR block = blocks Schistosoma mansoni thioredoxin glutathione reductase; Potency, µM (series often up to 114 µM), most hits filed as inhibitors; Q962Y6; AID 485364; purified TGR, DTNB reduction, TNB absorbance 405 nm; 360,000 compounds, 3% hits; note: nearly all actives have a fitted effect of over 60% in size
#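 First, TGR (20 nM dispensed) and NADPH were mixed with compound. Second, a 15 min room-temperature incubation followed. Third, further NADPH and then DTNB were added to start the reaction. Finally, TNB absorbance was monitored kinetically.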
# FMDV antiviral = blocks foot and mouth disease virus. FMDV antiviral cell-based qHTS. 410,000 compounds, 1.2% hits. Potency, µM (titrated, usually from 57.9 µM), actives largely listed as inhibitors; calls by dose curve; tested in HEK293T cells; note: read-out not given here; nearly all actives have a fitted effect of over 45% in size
# FBPA Giardia inh = blocks Giardia fructose-bisphosphate aldolase activity; purified Giardia FBPA; 290,000 compounds, 0.71% hits; Potency, µM (series often up to 59.6 µM), most hits filed as inhibitors; A8B2U2; AID 2451; note: nearly all actives have a fitted effect of over 55% in size
# Target sequence (A8B2U2 whole entry, looked up): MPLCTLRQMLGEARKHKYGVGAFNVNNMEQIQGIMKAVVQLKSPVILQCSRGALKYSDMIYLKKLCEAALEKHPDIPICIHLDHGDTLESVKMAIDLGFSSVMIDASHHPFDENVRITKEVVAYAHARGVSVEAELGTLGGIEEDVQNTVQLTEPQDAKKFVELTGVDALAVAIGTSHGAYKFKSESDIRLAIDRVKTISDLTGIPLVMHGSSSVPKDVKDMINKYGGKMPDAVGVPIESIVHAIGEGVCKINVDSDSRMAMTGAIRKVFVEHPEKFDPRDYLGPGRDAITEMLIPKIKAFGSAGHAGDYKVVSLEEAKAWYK
#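 40 nM FBPA preincubated 10 min at RT with compound (up to 57.5 uM final), then substrate plus GAPDH/TPI/NAD/arsenate coupling and diaphorase/resazurin added. Fluorescence read after 20 min at RT, 525/598 nm.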
# Numbers stand for hits; n = inactive; u = inconclusive; x = no result shown; [ ] = dose if it differs, or a comment. Sampled rows, rich in hits. Any-hit rate of the full collection: about 7.7%. Unless noted, calls come from the whole dose curve; as a rule, active = well fitted curve in the direction sought with a large enough effect; inconclusive = small, poorly fitted or top-dose-only effect, or another doubt; inactive = no such curve, though single readings can be large; an effect the other way counts as inactive or inconclusive.
SMILES,HCMV antiviral,RE007 growth inh,TbPYK inhibitor,Sm TGR block,FMDV antiviral,FBPA Giardia inh
Cc1ccc(-c2c3c(nc4sc(C(N)=O)c(N)c24)CCC3)cc1,-87,n,n,n,n,n
O=S(=O)(c1ccc(NC(=S)NC23CC4CC(CC(C4)C2)C3)cc1)N1CCCCC1,-90,n,n,x,n,x
C=CCn1c(CNC(=O)c2ccco2)nnc1SCC(=O)N1c2ccccc2Sc2ccccc21,n,n,n,35.5µM,n,n
COc1ccc(Oc2ncc3nc(-c4cccs4)c(=O)n(C)c3n2)cc1,x,x,n,x,n,n
Cc1ccc2c(=O)cc(C(=O)Nc3sc4c(c3C(=O)NCc3ccco3)CCC4)oc2c1,n,x,n,n,n,x
COC(=O)COc1ccc(S(=O)(=O)NCc2ccco2)cc1,n,n,n,35µM,x,n
NC(=O)c1sc2nc3c(c(-c4ccc(Cl)cc4)c2c1N)CCCC3,-61,n,n,n,n,n
COCCn1c(CNC(=O)c2ccc(C)cc2)nc2cccnc21,n,x,n,n,n,x
CCCCCOC(=O)CSc1ncnc2sc3c(c12)CCC(C)C3 (stereo unspecified),n,x,n,n,n,x
Cc1ccc(-n2ncc(C(=O)Nc3cc(Cl)cc(Cl)c3)c2C2CCNCC2)cc1C,-99,n,n,n,u,n
C[C@H](CO)N1C[C@H](C)[C@@H](CN(C)C(=O)Nc2cccc(F)c2)OCc2cn(nn2)CCCC1=O,n,x,x,x,x,x
CCCCn1c(-c2csc(CC)c2)n[nH]c1=S,n,n,3.98µM,n,n,n
CC1NC(C(=O)O)Cc2c1[nH]c1ccccc21 (stereo unspecified),x,x,x,x,n,x
CC1(C(=O)NCc2cccnc2)CCC(=O)N1CCc1ccccc1 (stereo unspecified),-97,n,n,n,n,n
CCN(CC)c1nc(N2CCN(C)CC2)nc2ccccc12,n,n,n,n,n,u
Cc1ccc(-n2c(C)cc(/C=C3/C(=O)NC(=O)N(C)C3=O)c2C)cc1,n,n,n,n,n,n
CNC(=S)N1CCN(CCNC2=CC(=O)CC(C)(C)C2)CC1,n,n,n,n,n,n
CCC1=Nc2cc(C(=O)NC3CCC(C)CC3)ccc2Sc2ccc(C)cc21 (stereo unspecified),-82,x,n,n,n,x
CN(C)c1ncc2ncc(=O)n(C)c2n1,x,x,n,x,n,n
CN(C)c1ccc(/C=C2/C(=O)NC(=O)N(CCc3ccc(F)cc3)C2=O)cc1,n,n,n,u,n,n
CCCC1(c2ccccc2)NC(=O)N(CC(=O)Nc2sc(-c3ccccc3)cc2C(=O)OCC)C1=O (stereo unspecified),-61.8,n,n,n,n,n
Cc1cc(Cl)ccc1OCC(=O)Nc1ccccc1N1CCOCC1,u,n,n,n,28.2µM,n
NS(=O)(=O)c1ccc(NC(=S)NC(=O)/C=C/c2ccco2)cc1,n,n,n,40µM,n,n
Cc1ccc(-n2ncc(C(=O)NCc3cccs3)c2C2CCN(C(=O)OC(C)(C)C)CC2)cc1C,n,x,n[15.4 µM],n,u,x
O=C1NC(c2ccccc2)(C(F)(F)F)SC2=CCCCCN12 (stereo unspecified),n,n,n,25µM,n,n
COc1ccc(C(=O)NCC(c2cccnc2)N2CCc3ccccc3C2)cc1OC (stereo unspecified),n,x,n,n,n,x
COc1cc2cc(CN(CCc3cccc(C)c3)C(=S)NCCCN(C)C)c(=O)[nH]c2cc1OC,-90,x,n,n,n,n
COc1ccc(CCNC(=O)N2c3ccccc3Sc3ccccc32)cc1,u,n,n,x,18µM,x
Cc1ccc(C)c(N2CCN(C(=O)c3cc4ccccc4oc3=O)CC2)c1,-62,n,n,n,n,n
